Screening results as filed in PubChem BioAssay.
aSyn 5UTR act = Activators working through SNCA 5'UTR binding (MLPCN) | alpha-synuclein 5'UTR reporter, activators screen | activity score, % (tested at 7.5 µM), hits read low | actives 7.1% (n = 300,000); in the data active means activity score below about -60%
Hits are given with their value. The list is a sample of the results.

How did O=Cc1ccc(OCc2ccc3ccccc3c2)cc1 do in these assays?
aSyn 5UTR act: -132

How did CC(C)NC(=S)N/N=C/c1c[nH]c2ccccc12 do in these assays?
aSyn 5UTR act: -124

Results for O=C(c1ccc2oc(CCCc3ccccc3)nc2c1)N1CCCC1 ?
aSyn 5UTR act: -140.9

How did CN1CCN(C2=C(Cl)C(=O)N(CCc3ccccc3)C2=O)CC1 do in these assays?
aSyn 5UTR act: -112

How did O=C(Nc1ccccc1)Nc1ccccc1Br do in these assays?
aSyn 5UTR act: -94

Results for O=C(COc1ccc2c3c(c(=O)oc2c1)CCC3)N1CCCCC1 ?
aSyn 5UTR act: -82

How did Cc1cccnc1NC(=S)NC(=O)c1oc2ccccc2c1C do in these assays?
aSyn 5UTR act: -226

What do the screens show for `Cc1ccc(-c2cc(C(=O)NC3CCCC3)no2)cc1`?
aSyn 5UTR act: -141

What do the screens show for `COc1ccc(NC(=O)Nc2ccccc2F)c([N+](=O)[O-])c1`?
aSyn 5UTR act: -139

Results for O=C(Nc1nnc(C2CCCCC2)s1)c1cccs1 ?
aSyn 5UTR act: -163

How did CCO[C@@H]1OC(C(=O)Nc2ccccc2)=C[C@H](c2coc3ccccc3c2=O)[C@H]1CCCO do in these assays?
aSyn 5UTR act: inactive

Results for O=C(CSc1nnc(-c2ccc(C(F)(F)F)cn2)o1)Nc1cccc(Cl)c1 ?
aSyn 5UTR act: -192

How did O=C(CSc1nnc(C2CCCCC2)o1)Nc1ccccc1Cl do in these assays?
aSyn 5UTR act: -138

Results for O=C(COc1ccccc1Cl)N1CCc2ccccc21 ?
aSyn 5UTR act: -135

Results for CCC(C)(C)NC(=O)CCCSc1nc2ccccc2s1 ?
aSyn 5UTR act: -154

Results for Cc1ccc(-n2ncc(C(=O)Nc3cc(Cl)cc(Cl)c3)c2C2CCNCC2)cc1C ?
aSyn 5UTR act: inactive

Results for O=C(COC(=O)c1cccnc1Cl)Nc1nc(-c2ccccc2)cs1 ?
aSyn 5UTR act: -63

Results for O=C(Nc1cccc(C(=O)O)c1)Nc1ccc2c(c1)OCO2 ?
aSyn 5UTR act: inactive

Results for Cc1ccc(-c2nn(-c3ccccc3)cc2/C=N/NC(=O)CSc2nnc(C)n2-c2ccccc2)cc1 ?
aSyn 5UTR act: -125

Results for O=C(CSc1ccccn1)c1ccc2c(c1)OCO2 ?
aSyn 5UTR act: -149

Results for CCC(=O)C1CCCN(C(=O)CCc2nnc(C3(c4ccc(Cl)cc4)CCC3)o2)C1 (stereo not given) ?
aSyn 5UTR act: -62

What do the screens show for `CN(C(=O)c1ccc(S(=O)(=O)c2cccc(Cl)c2)c([N+](=O)[O-])c1)C1CCCCC1`?
aSyn 5UTR act: -86.4

How did Cc1ccc2nc3sc(C(=O)NCc4ccco4)c(N)c3cc2c1 do in these assays?
aSyn 5UTR act: -127

What do the screens show for `Cc1ccc(Nc2nnc(SCC3CCCCO3)s2)cc1` (stereo not given)?
aSyn 5UTR act: -137

What do the screens show for `O=C(NCc1ccco1)/C(=C/c1cccc(C(F)(F)F)c1)c1nc2ccccc2[nH]1`?
aSyn 5UTR act: -84

What do the screens show for `O=C(Nc1ccc(N2CCOCC2)cc1)c1cnsn1`?
aSyn 5UTR act: inactive

How did Cc1cc(C)c2c(N)c(C(=O)Nc3ccccc3Br)sc2n1 do in these assays?
aSyn 5UTR act: -132.8

What do the screens show for `COC(=O)Cc1ccc(NC(=O)c2ccc(C(C)(C)C)cc2)cc1`?
aSyn 5UTR act: inactive

How did CC1CCCN(C(=O)CSc2cnc3ccccc3n2)C1 (stereo not given) do in these assays?
aSyn 5UTR act: -154

How did CNS(=O)(=O)c1cc2c3c(cccc3c1)C(=O)NC2=O do in these assays?
aSyn 5UTR act: inactive

How did C=CCn1cccc(C(=O)Nc2ccc(C)c(Cl)c2)c1=O do in these assays?
aSyn 5UTR act: -140

How did O=C(c1cc(COc2ccc(F)cc2Cl)on1)N1CCCCCC1 do in these assays?
aSyn 5UTR act: -116

Results for N#Cc1cccc(NCC(=O)Nc2ccc3c(c2)OCCO3)c1 ?
aSyn 5UTR act: -69

Results for Cc1ccc2oc(-c3ccccc3)nc2c1 ?
aSyn 5UTR act: -188

Results for Cc1ccc(N=C2NC(=O)/C(=C/c3cccn3C)S2)cc1C ?
aSyn 5UTR act: -127.3

Results for COC(=O)Cc1ccc(NC(=O)c2ccc(Br)o2)cc1 ?
aSyn 5UTR act: -152.8

Results for COc1cccc(/C=C/C(=O)c2ccc[nH]2)c1 ?
aSyn 5UTR act: -305

Results for Nc1c(C(=O)Nc2ccccc2F)sc2nc(-c3cccnc3)ccc12 ?
aSyn 5UTR act: -88

Results for COc1ccc(CCNC(=O)C(=O)NCc2ccccc2)cc1OC ?
aSyn 5UTR act: -81.9

Results for Cc1ccc(NCCC(=O)c2ccccc2)cc1Cl ?
aSyn 5UTR act: -134

How did CC(C)(C)NC(=O)N1CCN(c2nc3ccc(Cl)cc3s2)CC1 do in these assays?
aSyn 5UTR act: -156.1

Results for O=C(c1cc(COc2ccc(F)cc2Cl)on1)N1CC2C[C@@H]3CC1C[C@H](C2)C3 ?
aSyn 5UTR act: -190.4

Results for CC(=O)Nc1ccccc1OCC(=O)c1cc(C)n(Cc2cccs2)c1C ?
aSyn 5UTR act: -150

How did O=C1NC(=S)N/C1=C/C=C/c1ccccc1 do in these assays?
aSyn 5UTR act: -92

What do the screens show for `Cc1nn(-c2nc3ccccc3[nH]2)c(N)c1-c1ccccc1`?
aSyn 5UTR act: -183

How did Oc1cccc2c(NC(=S)Nc3ccc(OC(F)F)cc3)cccc12 do in these assays?
aSyn 5UTR act: -138

How did COc1ccc(-c2nnc(SCC(=O)Nc3cccc(Cl)c3)o2)cc1 do in these assays?
aSyn 5UTR act: -179

What do the screens show for `O=c1c2ccccc2sc2ccc(C#CC3(O)CCCCC3)cc12`?
aSyn 5UTR act: inactive

Results for COc1ccc(/C=C/C(=O)NC(=S)N2CCSCC2)cc1 ?
aSyn 5UTR act: -65

Results for CCCC(=O)Nc1ccc(C(=O)N/N=C/c2ccc([N+](=O)[O-])o2)cc1 ?
aSyn 5UTR act: inactive

Results for O=C(c1cc2ccccc2oc1=O)N(Cc1ccccc1)C1CCS(=O)(=O)C1 (stereo not given) ?
aSyn 5UTR act: -88

Results for O=C(Nc1nc2ccccc2[nH]1)c1cccc(F)c1 ?
aSyn 5UTR act: -61.6

How did Cc1nn(C)cc1CNC(=O)Nc1cccc(Cl)c1 do in these assays?
aSyn 5UTR act: -169

What do the screens show for `CCN(CC(=O)Nc1ccccc1C(F)(F)F)C(=O)c1oc2ccc(OC)cc2c1C`?
aSyn 5UTR act: -64.7

What do the screens show for `COc1ccccc1-c1nc(COc2ccc(Cl)cc2Cl)no1`?
aSyn 5UTR act: -204

Results for O=C(CSc1nnc2ccccn12)Nc1cccc(-c2nc3ccccc3s2)c1 ?
aSyn 5UTR act: -134

Results for O=C(O)CCCc1ccc2c(c1)CCc1ccccc1-2 ?
aSyn 5UTR act: inactive

How did COc1ccc(Nc2nccc3c2nnn3C)cc1 do in these assays?
aSyn 5UTR act: -144

What do the screens show for `CC(C)Sc1nc2ccc(N3C(=O)C4CCCCC4C3=O)cc2s1` (stereo not given)?
aSyn 5UTR act: -126

What do the screens show for `Cc1ccc(-c2cc(-c3ccccc3[N+](=O)[O-])[nH]n2)c(O)c1`?
aSyn 5UTR act: -343

Results for O=[N+]([O-])c1cc(-c2nc(-c3ccncc3)no2)ccc1Cl ?
aSyn 5UTR act: -79

Results for O=C(O)c1cccc(NC2=Nc3cccc4cccc2c34)c1 ?
aSyn 5UTR act: -114

What do the screens show for `Cc1ccc(C(=O)Nc2ccccc2C(=O)Nc2ccccn2)cc1Cl`?
aSyn 5UTR act: -70.4

How did O=c1c2[nH]c3ccccc3c2ncn1CCC1=CCCCC1 do in these assays?
aSyn 5UTR act: -121

How did COc1ccccc1OCc1cc(C(=O)N2CC3C[C@@H]4CC2C[C@H](C3)C4)no1 do in these assays?
aSyn 5UTR act: -120

Results for Cn1cc(Br)c(C(=O)NNC(=O)c2ccc(Cl)cc2)n1 ?
aSyn 5UTR act: -94.1

Results for O=C(COc1ccccc1Cl)NC(=S)N1CCc2ccccc21 ?
aSyn 5UTR act: -86.7
